Measurements from PubChem BioAssay AID1224860 (National Center for Advancing Translational Sciences (NCATS), 2016).
Results filed as inconclusive are left out. Where a call stands in place of a potency, no number is given. Activity calls are given as the source filed them. Calls follow the shape of the dose curve; as a rule, active = well fitted cell-killing curve with a large enough effect; inconclusive = small, poorly fitted or top-dose-only effect; inactive = flat fitted curve, though single readings scatter.

Experiment: Compound cytotoxicity measured by an ATP content assay as a counter-screen for lead compounds in human iPSC derived neural progenitor cells (hNPCs)
Conditions: human iPSC-derived NPC viability, ATP luminescence; series mostly up to 46.1 µM
Experimental: National Center for Advancing Translational Sciences [NCATS] Johns Hopkins University School of Medicine Florida State University Assay Overview: Many compounds can cause cytotoxicity at high compound concentrations. […] The compound cytotoxicity may also cause side effects or toxicity in human. Thus, the compound cytotoxicity needs to be measured in each cell type and each compound incubation time - same as these in the compound screening assay. The compound cytotoxicity can be measured by cell viability assays such as the ATP content assay. We use an ATP content assay kit for cell viability measurement. It measures ATP content (level) in human iPSC derived neural progenitor cells (hNPCs) using a luminescence readout that is proportional to viable cell numbers. Decrease in the luminescence signal after the compound treatment indicates reduced cell viability and cell death caused by compound treatment.
Assay Protocol Summary: The medium for hNPCs consists of DMEM/F12, N2 supplement (ThermoFisher, Cat.# 17502048), NEAA (ThermoFisher, Cat. # 11140050), 2 ug/ml heparin, 2 uM cyclopamine, and B27 (ThermoFisher, Cat. # 17504044). The ATP content assay kit (PerkinElmer, Cat.# 6016731) was used to determine cell viability. The reagent was reconstituted and prepared as described by the manufacturer. Cells were seeded in 384- or 1536-well assay plates and cultured at 37 C with 5% CO2 for 16 to 20 hours. The typical cell seeding density in the 1536-well plate assay is 350 cells/well in 3 ul medium for hNPCs in the tissue cultured treated/PDL coated plates. Compounds were added to cells and incubated for a specific time such as 6, 24, or 72 hours before addition of the reagent mixture of the ATP content assay kit at 1:1 ratio. After incubation at room temperature for 10 minutes, the luminescence intensity in assay plates was measured using a ViewLux plate reader (PerkinElmer). […] The percentage inhibitions of the decreased cell viability by small molecules were then calculated that indicate compound cytotoxicity.

**Q.** Which Potency does the source give for COCCn1c2c([n+](Cc3cnccn3)c1C)C(=O)c1ccccc1C2=O here?
**A.** The Potency was 0.69 µM (active).

**Q.** For CCCS(=O)c1ccc2nc(NC(=O)OC)[nH]c2c1 (stereo not given), which Potency is on record?
**A.** Its Potency is “inactive”.

**Q.** Which Potency does the source give for O=C(Nc1ccc(C(=O)O)c(O)c1)c1ccccc1 here?
**A.** The Potency was “inactive”.

**Q.** With O=C(Nc1ccc([N+](=O)[O-])cc1Cl)c1cc(Cl)ccc1O as the compound, how does the Potency read?
**A.** Its Potency is 8.69 µM (active).

**Q.** With CC(C(=O)O)c1ccc(C(=O)c2ccccc2)s1 (stereo not given) as the compound, how does the Potency read?
**A.** Its Potency is “inactive”.

**Q.** Which Potency does the source give for CC(=C(CCOC(=O)C(C)C)SSC(CCOC(=O)C(C)C)=C(C)N(C=O)Cc1cnc(C)nc1N)N(C=O)Cc1cnc(C)nc1N here?
**A.** The Potency was “inactive”.

**Q.** Which Potency does the source give for Cc1cccc(C#Cc2ccccc2)n1 here?
**A.** Its Potency is 9.75 µM (active).

**Q.** For CC(=O)Oc1cccc2c1C(=O)c1c(OC(C)=O)cc(C(=O)O)cc1C2=O, which Potency is on record?
**A.** Its Potency is “inactive”.

**Q.** Which Potency does the source give for N[C@H](CSC(c1ccccc1)(c1ccccc1)c1ccccc1)C(=O)O here?
**A.** The Potency was “inactive”.

**Q.** Which Potency does the source give for N#C/C(=C\c1ccc(O)c(O)c1)C(=O)Nc1ccccc1 here?
**A.** Its Potency is “inactive”.

**Q.** Which Potency does the source give for Cc1csc(NC(=O)c2sc3nc4c(c(C(F)(F)F)c3c2N)CCC4)n1 here?
**A.** Its Potency is 1.95 µM (active).

**Q.** For O=C(OCc1ccccc1)c1ccc(O)cc1, which Potency is on record?
**A.** The Potency was “inactive”.

**Q.** With CNC(=O)c1ccccc1Sc1ccc2c(/C=C/c3ccccn3)n[nH]c2c1 as the compound, how does the Potency read?
**A.** The Potency was 7.74 µM (active).

**Q.** With Nc1nc2ccc([N+](=O)[O-])cc2s1 as the compound, how does the Potency read?
**A.** Its Potency is “inactive”.

**Q.** With O=C1C[C@@H](c2ccc(O)cc2)Oc2cc(O)cc(O)c21 as the compound, how does the Potency read?
**A.** Its Potency is “inactive”.

**Q.** With COc1ccc(CC2=NN3C([C@@H](CCc4ccccc4)[C@@H](C)O)=NC(C)C3C(=O)N2)cc1OC (stereo not given in full) as the compound, how does the Potency read?
**A.** The Potency was “inactive”.

**Q.** Which Potency does the source give for Oc1cc(O)cc(/C=C/c2ccc(O)c(O)c2)c1 here?
**A.** Its Potency is 7.74 µM (active).

**Q.** For CCCCCNC(=O)N1CCC(CN(Cc2ccc(Cl)cc2)Cc2ccc([N+](=O)[O-])s2)C1 (stereo not given), which Potency is on record?
**A.** Its Potency is “inactive”.

**Q.** Which Potency does the source give for COc1ccc2nc(NC(=O)Nc3ccccc3)sc2c1 here?
**A.** Its Potency is 7.74 µM (active).

**Q.** With NC(=O)c1cccc2[nH]c(-c3ccc([C@H]4CCCN4)cc3F)nc12 as the compound, how does the Potency read?
**A.** The Potency was 4.35 µM (active).

**Q.** For O=C(O)CCC(=O)c1ccc(-c2ccccc2)cc1, which Potency is on record?
**A.** Its Potency is “inactive”.

**Q.** With O=c1[nH]nc(Sc2ncc([N+](=O)[O-])s2)n1-c1ccc2c(c1)OCCO2 as the compound, how does the Potency read?
**A.** The Potency was 1.73 µM (active).

**Q.** With O=C(Oc1ccccc1)c1cccc(C(=O)Oc2ccccc2)c1 as the compound, how does the Potency read?
**A.** Its Potency is “inactive”.

**Q.** For Oc1ccc(/C=C/c2cc(O)cc(O)c2)cc1, which Potency is on record?
**A.** The Potency was 9.75 µM (active).

**Q.** With CC[C@]1(O)C[C@H]2CN(CCc3c([nH]c4ccccc34)[C@@](C(=O)OC)(c3cc4c(cc3OC)N(C=O)[C@H]3[C@@](O)(C(=O)OC)[C@H](OC(C)=O)[C@]5(CC)C=CCN6CC[C@]43[C@@H]65)C2)C1 as the compound, how does the Potency read?
**A.** The Potency was “inactive”.

**Q.** For O=C(O)c1ccccc1Nc1cccc(C(F)(F)F)c1, which Potency is on record?
**A.** Its Potency is “inactive”.

**Q.** For CC=CC[C@@H](C)C(=O)[C@H]1C(=O)N[C@@H](C(C)C)C(=O)N(C)CC(=O)N(C)[C@@H](CC(C)C)C(=O)N[C@@H](C(C)C)C(=O)N(C)[C@@H](CC(C)C)C(=O)N[C@@H](C)C(=O)N[C@H](C)C(=O)N(C)[C@@H](CC(C)C)C(=O)N(C)[C@@H](CC(C)C)C(=O)N(C)[C@@H](C(C)C)C(=O)N1C, which Potency is on record?
**A.** The Potency was “inactive”.

**Q.** Which Potency does the source give for CN(C)c1ccc(/C=C2\C(=O)Nc3ccccc32)cc1 here?
**A.** Its Potency is 8.69 µM (active).

**Q.** Which Potency does the source give for O=C(Nc1ncc([N+](=O)[O-])s1)c1cccs1 here?
**A.** Its Potency is “inactive”.

**Q.** For Cc1c(C(=O)O)c(O)cc2c1C(=O)c1c(O)c([C@@H]3O[C@H](CO)[C@@H](O)[C@H](O)[C@H]3O)c(O)c(O)c1C2=O, which Potency is on record?
**A.** The Potency was “inactive”.

**Q.** Which Potency does the source give for Cc1nc(N)sc1-c1ccnc(Nc2ccc(N3CCOCC3)cc2)n1 here?
**A.** Its Potency is “inactive”.

**Q.** Which Potency does the source give for Cc1cc(O)c2c(c1)C(=O)c1cc(O)cc(O)c1C2=O here?
**A.** The Potency was “inactive”.

**Q.** For O=C1c2ccccc2C(=O)c2c1ccc(O)c2O, which Potency is on record?
**A.** The Potency was “inactive”.

**Q.** For [O-][n+]1ccccc1SSc1cccc[n+]1[O-], which Potency is on record?
**A.** Its Potency is 0.112 µM (active).

**Q.** With NC(N)=NN=C(/C=C/c1ccc([N+](=O)[O-])o1)/C=C/c1ccc([N+](=O)[O-])o1 as the compound, how does the Potency read?
**A.** The Potency was 1.95 µM (active).

**Q.** Which Potency does the source give for O=C(O)[C@@H](c1ccc(OCc2ccc3ccccc3n2)cc1)C1CCCC1 here?
**A.** Its Potency is “inactive”.

**Q.** For CCC(C(=O)O)c1ccc(N2Cc3ccccc3C2=O)cc1 (stereo not given), which Potency is on record?
**A.** Its Potency is “inactive”.

**Q.** Which Potency does the source give for CC1(C)OC2=C(C(=O)c3ccccc3C2=O)[C@H](NCc2ccccc2)[C@H]1O here?
**A.** Its Potency is 3.98 µM (active).

**Q.** With C[C@H](NC(=O)C(=O)Nc1ccccc1C(C)(C)C)C(=O)N[C@@H](CC(=O)O)C(=O)COc1c(F)c(F)cc(F)c1F as the compound, how does the Potency read?
**A.** The Potency was “inactive”.

**Q.** For C=CCCCCCCCCC(=O)O, which Potency is on record?
**A.** Its Potency is “inactive”.
